Screen size: about 5,500 compounds; about 2,000 (36%) were called active. Roughly 18% stayed inconclusive and do not appear here. Rule as the data show it: active = normalized growth mostly below about 0.91 (no sharp cut-off); inconclusive = no clear call, values can overlap the other calls; inactive = mostly above about 0.92. The list shows a part of the results.
Assay: chemical genetic growth profiling, strain panel (AID 1159580);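 also: tested at 20 µM; growth read once vehicle control cultures reached saturation at 30 °C; 1 = growth at the plate median or of vehicle wells; lower values mean less growth of the strain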
Conditions: S. cerevisiae deletion strains, growth OD

Measured: normalized growth

N[C@@H](Cc1c[nH]c2ccccc12)C(=O)O
inactive: locus YAL040C, strain CLN3, active compounds read low 1.02 | locus YCL061C, strain MRC1 (second series), active compounds read low 1 | locus YDR150W, strain NUM1, active compounds read low 1.01 | locus YDR363W, strain ESC2, active compounds read low 1.01 | locus YER002W, strain NOP16, active compounds read low 1.01 | locus YGR078C, strain PAC10, active compounds read low 1 | locus YGR229C, strain SMI1, active compounds read low 1.03 | locus YMR307W, strain GAS1, active compounds read low 0.991 | locus YNL128W, strain TEP1, active compounds read low 1 | locus YNL175C, strain NOP13, active compounds read low 0.997 | locus YNL197C, strain WHI3, active compounds read low 0.996 | locus YNL224C, strain SQS1, active compounds read low 1.01 | locus YOR083W, strain WHI5 (second series), active compounds read low 0.996 | locus YPL241C, strain CIN2, active compounds read low 1.01

From PubChem BioAssay AID1159580 (chemical genetic matrix, 2015)
